Experimental data: PubChem BioAssay
“And” between values parts separate entries of the source, which are not always exact repeats. Equal values may be shown once. Some structures have more than one record in an assay (separate samples or runs), and their calls can disagree. The source made the active and inactive calls. Unless noted, the rule behind the calls is not given here.

Assays:
[1] = signal quenchers or enhancers, Cy5 substrate/SSB – biochemical, NIH Clinical Collection, E. coli SSB, artefact control for HCV NS3 helicase inhibitor project (AID 743268); details: Cy5-oligo bound E. coli SSB, fluorescence interference
[2] = tested on: Hepatitis C virus NS3 helicase; assay: blockers of NS3h binding to DNA – biochemical, fluorescence polarization, NIH Clinical Collection, primary screen (AID 743270); details: NS3 helicase binding to Cy5-dT15 DNA, stronger effect = higher value, concentration not given here
[3] = target: Single-stranded DNA-binding protein (Escherichia coli (strain K12)) (UniProt P0AGE0); assay: SSB-ssDNA binding inhibitors – biochemical, fluorescence polarization, NIH Clinical Collection, counter-screen for HCV NS3 helicase inhibitor project (AID 743271; in the data active = inhibition above about 28%); details: E. coli SSB-DNA binding, stronger effect = higher value, concentration not given here
[4] = compounds distorting NS3 helicase fluorescence signal – biochemical, NIH Clinical Collection, artefact control for HCV NS3 helicase inhibitor project (AID 743272); details: fluorescence interference counterscreen, HCV NS3 helicase assay; stronger effect = lower value;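 note: HCV NS3 helicase with a Cy5 labelled single stranded DNA probe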
[5] = tested on: Neuropilin-2 / VEGF-C interaction (human); assay: small molecules blocking Neuropilin-2/VEGF-C interaction – biochemical, microplate binding format, z-score (AID 743281); details: microplate NRP2/VEGF-C binding assay; stronger effect = lower value
[6] = Wnt pathway potentiators raising nuclear beta-catenin – imaging, WNT3A-conditioned medium, mouse C2C12, NPC library, primary screen (AID 1117326; in the data active = nuclear beta-catenin stimulation mostly above about 4.2%, no sharp cut-off; inactive = mostly below about 10%); details: stronger effect = higher value
[7] = stimulators of insulin release from INS-1E, primary screen, cell-based, 5 mM glucose, NPC library (AID 1117329;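 active = compound raises insulin release from rat beta cells at 5 mM glucose, no numeric limit stated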); details: rat INS-1E insulin secretion, at 10 µM, stronger effect = higher value
[8] = growth inhibition of GSK3B-pretreated HCT116 cells – cell-based, CellTiter-Glo, 0.2 to 20 µM (AID 1117336;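 active = compounds lowering colon cancer cell viability after pretreatment blocking the GSK3B kinase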); details: HCT116 viability after GSK3B inhibitor, at 20 µM, stronger effect = higher value
[9] = inhibition of endothelial tube formation, primary screen, imaging, VEGF stimulated, CD31 staining, tube area, NPC library (AID 1117340;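 active = compound that reduces growth-factor-driven endothelial tube area in a mixed cell culture, no cutoff stated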); details: VEGF-stimulated ADSC/ECFC co-culture, at 10 µM, stronger effect = higher value
[10] = GLP1 release stimulators, primary, NCI-H716, NPC library (AID 1117341;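 active = compound raises GLP1 secretion from the human gut endocrine cells, with no numeric limit stated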); details: NCI-H716 cells, at 10 µM, stronger effect = higher value
[11] = HCT116 colon cancer cell growth inhibition, primary screen, CellTiter-Glo luminescence, NPC library (AID 1117342;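 active = compounds that lower survival of HCT116 colon cancer cells in the luminescence readout, no numeric limit stated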); details: at 20 µM (top of the series)
[12] = reduced SW480 viability measured with CellTiter-Glo, NPC library, primary (AID 1117343;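 active = compounds that lower viability of the colon cancer cells in the luminescence readout, with no numeric limit stated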); details: CellTiter-Glo luminescence; at 20 µM (top of the series)
[13] = NPC library primary testing for decreased DLD-1 cell viability via CellTiter-Glo (AID 1117346;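 active = compounds that lower survival of DLD-1 colon cancer cells in the luminescence readout, no cutoff given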); details: DLD-1 viability, CellTiter-Glo luminescence; at 20 µM (top of the series)
[14] = tested on: Hepatitis C virus NS3 helicase; assay: blockers of NS3h binding to ssDNA – biochemical, fluorescence polarization, LOPAC1280 library, primary screen (AID 687035; in the data active = inhibition above about 37%); details: Purified HCV NS3 helicase, Cy5-dT15 ssDNA binding fluorescence polarization; stronger effect = higher value; concentration not given here
[15] = compounds altering Cy5-DNA-NS3h complex signal – biochemical, LOPAC1280, artefact control for HCV NS3 helicase inhibitor project (AID 687037); details: Cy5-DNA-NS3h complex fluorescence interference counterscreen
[16] = P. berghei load reduction in hepatocytes – cell-based, HepG2, luciferase luminescence, HepG2 viability, primary screen (AID 624349; in the data active = parasite load remaining mostly below about 12%, no sharp cut-off; inactive = mostly above about 10%;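 note: 100% = mean of DMSO negative control wells on the same plate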); details: P. berghei liver stage in HepG2, luciferase luminescence, concentration not given here; parasite load remaining: stronger effect = lower value; viability: measured here: HepG2 viability without parasites

In the case of `COc1cccc2c1C(=O)c1c(O)c3c(c(O)c1C2=O)C[C@@](O)(C(=O)CO)C[C@@H]3O[C@H]1C[C@H](N)[C@H](O)[C@H](C)O1`, the fluorescence ratio [1] is reported as 0.07 (active), the inhibition [2] is reported as 7.52% (inactive) and the inhibition [3] is reported as 90% (active). For the same compound, the fluorescence ratio [4] was 0.4 (active), the z-score [5] was 0.436 (inactive) and the nuclear beta-catenin stimulation ([6]; at 10 µM) was 28.9% (inactive). For the same compound, the nuclear beta-catenin stimulation ([6]; stimulation, at 2 µM) was 27.7%, the insulin secretion stimulation [7] was 4% (inactive) and the viability decrease [8] was -114% (inactive). The tube area decrease [9] was 22.7% (active), the GLP1 secretion stimulation [10] was 3% (inactive) and the inhibition of viability [11] was 40.6% (inactive). The viability decrease (inhibition) [12] was 99.3% (active) and the viability decrease (inhibition) [13] was 82.4% (active).

In the case of `COC(=O)C1=C(C)NC(C)=C(C(=O)OCC(C)C)C1c1ccccc1[N+](=O)[O-]` (configuration not stated), the fluorescence ratio [1] is reported as 0.95 (inactive), the inhibition [2] is reported as 4.36% (inactive) and the inhibition [3] is reported as -0.87% (inactive). The fluorescence ratio [4] was 0.91 (inactive), the z-score [5] was -0.886 (inactive) and the nuclear beta-catenin stimulation ([6]; at 10 µM) was 6% (inactive). The nuclear beta-catenin stimulation ([6]; stimulation, at 2 µM) was 3.3%, the insulin secretion stimulation [7] was 1.25% (inactive) and the viability decrease [8] was 102% (active). The tube area decrease [9] was 15.6% (inactive), the GLP1 secretion stimulation [10] was 1.3% (inactive) and the inhibition of viability [11] was 97.8% (active). For the same compound, the viability decrease (inhibition) [12] was 122% (active) and the viability decrease (inhibition) [13] was 86.2% (active).

For `O=C(CCNNC(=O)c1ccncc1)NCc1ccccc1`, the inhibition [14] was -4% (inactive), the fluorescence ratio (interference) [15] was 1 (inactive) and the fluorescence ratio [1] was 1.01 (inactive). For the same compound, the inhibition [2] was 0.66% (inactive), the inhibition [3] was -1.97% (inactive) and the fluorescence ratio [4] was 0.97 (inactive). The z-score [5] was -0.136 (inactive), the nuclear beta-catenin stimulation ([6]; at 10 µM) was -1% (inactive) and the nuclear beta-catenin stimulation ([6]; stimulation, at 2 µM) was 0.1%. For the same compound, the insulin secretion stimulation [7] was -2.7% (inactive), the viability decrease [8] was 29.1% (inactive) and the tube area decrease [9] was -20.5% (inactive). For the same compound, the GLP1 secretion stimulation [10] was 0.6% (inactive), the inhibition of viability [11] was -8.3% (inactive) and the viability decrease (inhibition) [12] was 81.2% (active). For the same compound, the viability decrease (inhibition) [13] was 31.8% (inactive).

With `Cc1ccc(NC(=O)c2ccc(CN3CCN(C)CC3)cc2)cc1Nc1nccc(-c2cccnc2)n1` the parasite load remaining [16] was 17.1% (inactive) and 60.3% (inactive), the viability [16] was 65.9% and 227% and the z-score [5] was -0.734 (inactive). The nuclear beta-catenin stimulation ([6]; at 10 µM) was 7.1% (inactive), the nuclear beta-catenin stimulation ([6]; stimulation, at 2 µM) was -0.1% and the insulin secretion stimulation [7] was -3.1% (inactive). The viability decrease [8] was 94.3% (active), the tube area decrease [9] was -31% (inactive) and the GLP1 secretion stimulation [10] was 13.7% (inactive). For the same compound, the inhibition of viability [11] was 98% (active), the viability decrease (inhibition) [12] was 97.6% (active) and the viability decrease (inhibition) [13] was 88.8% (active).

In the case of `CCOC(=O)[C@H](CCc1ccccc1)N[C@@H](C)C(=O)N1[C@H](C(=O)O)C[C@@H]2CCC[C@@H]21`, the fluorescence ratio [1] is reported as 1.01 (inactive) and 1.04 (inactive), the inhibition [2] is reported as -1.98% (inactive) and -3.18% (inactive) and the inhibition [3] is reported as -0.1% (inactive) and -0.48% (inactive). For the same compound, the fluorescence ratio [4] was 0.79 (active) and 1.02 (inactive), the z-score [5] was -0.497 (inactive) and the nuclear beta-catenin stimulation ([6]; at 10 µM) was 0.8% (inactive). For the same compound, the nuclear beta-catenin stimulation ([6]; stimulation, at 2 µM) was 1.9%, the insulin secretion stimulation [7] was 1.25% (inactive) and the viability decrease [8] was 13.8% (inactive). For the same compound, the tube area decrease [9] was -11% (inactive), the GLP1 secretion stimulation [10] was 2.1% (inactive) and the inhibition of viability [11] was 6.1% (inactive). For the same compound, the viability decrease (inhibition) [12] was -19% (inactive) and the viability decrease (inhibition) [13] was -0.3% (inactive).

For `CN(CCCN1c2ccccc2CCc2ccccc21)CC(=O)c1ccc(Cl)cc1`, the parasite load remaining [16] was 66.2% (inactive), the viability [16] was 68.6% and the fluorescence ratio [1] was 0.86 (inactive). For the same compound, the inhibition [2] was 7.52% (inactive), the inhibition [3] was 2.98% (inactive) and the fluorescence ratio [4] was 1.21 (active). The outcome [5] was “inactive”, the nuclear beta-catenin stimulation ([6]; at 10 µM) was 1.2% (inactive) and the nuclear beta-catenin stimulation ([6]; stimulation, at 2 µM) was -1.4%. For the same compound, the insulin secretion stimulation [7] was 10.9% (inactive), the viability decrease [8] was 6.7% (inactive) and the tube area decrease [9] was 29.2% (inactive). For the same compound, the GLP1 secretion stimulation [10] was 4.6% (inactive), the inhibition of viability [11] was 33.2% (inactive) and the viability decrease (inhibition) [12] was 84.8% (active). The viability decrease (inhibition) [13] was 39% (inactive).

With `CCc1oc2ccccc2c1C(=O)c1cc(Br)c(O)c(Br)c1` the viability [16] was 118% and 76% and 66.9%, the fluorescence ratio [1] was 0.92 (inactive) and the inhibition [2] was -2.84% (inactive). The inhibition [3] was 9.06% (inactive), the fluorescence ratio [4] was 0.93 (inactive) and the z-score [5] was 0.212 (inactive). For the same compound, the nuclear beta-catenin stimulation ([6]; at 10 µM) was 5.3% (inactive), the nuclear beta-catenin stimulation ([6]; stimulation, at 2 µM) was 4.6% and the insulin secretion stimulation [7] was 4.6% (inactive). For the same compound, the viability decrease [8] was 116% (active), the tube area decrease [9] was 101% (active) and the GLP1 secretion stimulation [10] was 21.4% (active). The inhibition of viability [11] was 124% (active), the viability decrease (inhibition) [12] was 154% (active) and the viability decrease (inhibition) [13] was 101% (active).

With `CN1CCN(C2=Nc3cc(F)ccc3Cc3ccccc32)CC1` the parasite load remaining [16] was 91.4% (inactive) and 40.9% (inactive), the viability [16] was 62.6% and 67% and the fluorescence ratio [1] was 0.91 (inactive). For the same compound, the inhibition [2] was -1.97% (inactive), the inhibition [3] was 1.97% (inactive) and the fluorescence ratio [4] was 0.9 (inactive). The z-score [5] was -0.511 (inactive), the nuclear beta-catenin stimulation ([6]; at 10 µM) was -1.1% (inactive) and the nuclear beta-catenin stimulation ([6]; stimulation, at 2 µM) was -3%. For the same compound, the insulin secretion stimulation [7] was 3.3% (inactive), the viability decrease [8] was 12.5% (inactive) and the tube area decrease [9] was 13% (inactive). The GLP1 secretion stimulation [10] was 8% (inactive), the inhibition of viability [11] was 37.7% (inactive) and the viability decrease (inhibition) [12] was 26.9% (inactive). For the same compound, the viability decrease (inhibition) [13] was -2.4% (inactive).

With `CC(C)NCC(O)COc1ccc(CCOCC2CC2)cc1` (configuration not stated) the inhibition [14] was -6% (inactive), the fluorescence ratio (interference) [15] was 0.9 (inactive) and the fluorescence ratio [1] was 1.03 (inactive). For the same compound, the inhibition [2] was 5.94% (inactive), the inhibition [3] was 3.75% (inactive) and the fluorescence ratio [4] was 0.95 (inactive). For the same compound, the z-score [5] was -0.0183 (inactive), the nuclear beta-catenin stimulation ([6]; at 10 µM) was 3.6% (inactive) and the nuclear beta-catenin stimulation ([6]; stimulation, at 2 µM) was 3.7%. The insulin secretion stimulation [7] was -1.4% (inactive), the viability decrease [8] was -6.1% (inactive) and the tube area decrease [9] was 26% (inactive). For the same compound, the GLP1 secretion stimulation [10] was 1.9% (inactive), the inhibition of viability [11] was 14.2% (inactive) and the viability decrease (inhibition) [12] was 10.9% (inactive). The viability decrease (inhibition) [13] was 2.1% (inactive).

For `CC[C@@]1(O)C(=O)OCc2c1cc1n(c2=O)Cc2cc3c(CN(C)C)c(O)ccc3nc2-1`, the fluorescence ratio [1] was 1.05 (inactive), the inhibition [2] was 1.98% (inactive) and the inhibition [3] was 3.75% (inactive). The fluorescence ratio [4] was 1.02 (inactive), the z-score [5] was 1.52 (inactive) and the nuclear beta-catenin stimulation ([6]; at 10 µM) was 55.8% (active). The nuclear beta-catenin stimulation ([6]; stimulation, at 2 µM) was 20.6%, the insulin secretion stimulation [7] was 0.5% (inactive) and the viability decrease [8] was 61.2% (active). For the same compound, the tube area decrease [9] was 107% (active), the GLP1 secretion stimulation [10] was -4.3% (inactive) and the inhibition of viability [11] was 52.2% (active). The viability decrease (inhibition) [12] was 75% (active) and the viability decrease (inhibition) [13] was 67.8% (active).
